± gives the standard deviation of the averaged measurements. The full ranking holds about 25,000 sequences; the median of “ln(normalized median fluorescence intensity)” is about 10, and the highest 2% start at about 12. What follows is part of a selection rich in the highest values, with near analogues and random picks from the rest.

The experiment deals with PfAP2-G AP2 domain (GST-tagged). In words: gcPBM binding intensity (ln(normalized median fluorescence intensity)); higher = stronger DNA binding. Summed up:
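Plasmodium falciparum DNA-binding domains carrying a GST tag were expressed in E. coli and applied for 1 h, at about 25 μg on average, to an Agilent 4 × 180k array. The array held primer-extended double-stranded 36-bp intergenic genomic probes together with negative controls, and binding took place in 1× PBS with 1% milk, 0.2 mg/ml BSA, 0.5% salmon testes DNA and 0.03% Triton X-100. An Alexa488 anti-GST antibody detected bound protein, and the array was scanned at 488 nm. Binding intensity is taken as the highest Masliner-normalised natural-log median intensity across replicate spots of either probe orientation.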
For “TTTATTTTGTAGTGTACACATATATATATATATATA [CACACA_site5843]”, the “gcPBM binding intensity (ln)” value was determined as 11.7 ± 0.96. For “AATTCATTTTACCCATGTACACAATTATATTTTATA [XGTACX_site4127]”, the “gcPBM binding intensity (ln)” value stood at 11.6 ± 0.83. Consider “ATATATGACAAATGTAGTACAAATTATTGTATCATA [XGTACX_site3675]”, for which the “gcPBM binding intensity (ln)” value was determined as 11.4 ± 0.76. Next, “CGCATACACGGACACACACACACATATATATATATA [CACACA_site4520]”: 11.3 ± 0.7; “AAAAAATACTTATAAAGTACTAATATATATAAGCAG [XGTACX_site743]”: 10.9 ± 0.48; “TTTGATGGTACACGTACACACCTTGCAAATATTTTT [CACACA_site4645]”: 11.8 ± 1. With “ATTTTATATATGTGTTGTACGGTGAACATTTTGATA [XGTACX_site6538]” the figure was 10.8 ± 0.58; with “TTTTGGATACTTCATTTGTCCTGTTTTTTTTTTTTA [CACACA_negctrl_site399]”, 10.7 ± 0.37; with “AATGAATATTAAAGGAGTACACATAATAAGTAAGAA [XGTACX_site7354]”, 11.7 ± 0.99.

On to “AAATAATTTATAAATAAATACATTGTTACTTTTTCT [GTGCAC_negctrl_site639]”, for which the “gcPBM binding intensity (ln)” value stood at 9.62 ± 0.29. With “ACTTTCAAGGATGTACGTACATATGTATTTTATAAC [XGTACX_site6714]” the figure was 11.7 ± 0.91.

With “AAAAAAGATATATAAACACACATATTTATATACACA [CACACA_site6866]”, the “gcPBM binding intensity (ln)” value came to 9.66 ± 0.16.

Regarding “ATTTCTAAATGTTGGTGTACGTTTTTTTATAACCTT [XGTACX_site1752]”, the “gcPBM binding intensity (ln)” value turned out to be 11.6 ± 1.1. Next, “TTTATATGTATTAAGTGTACACATATAATGTATTTT [XGTACX_site16]”: 11.5 ± 0.83; “ATATATTTTCAAAAAAGTAAATCAAAATAAATATAT [TGCATGCA_negctrl_site319]”: 9.84 ± 0.085. Consider “TTATTCATTTCGAAAAGTACAAATTCTGTTTATTAT [XGTACX_site6892]”, for which the “gcPBM binding intensity (ln)” value was 11.1 ± 0.71. Turning to “AATAATTTCCAAAAATGTACATATATTTACATATAT [XGTACX_site1790]”, the “gcPBM binding intensity (ln)” value turned out to be 10.9 ± 0.52.

As to “TGTTCTAATATTTGTTGTACATTTACATTTCTCTCT [XGTACX_site2585]”, the “gcPBM binding intensity (ln)” value amounted to 11.1 ± 0.56. With “AAAAAAAAAAAAAAAGTACACACTTTTGCGTACATG [CACACA_site3097]” the figure was 12.3 ± 1.4; with “ATAAATAAAATAAAAGCACACAAAATGTAAATAATT [CACACA_site8895]”, 10.04 ± 0.057.

Consider “TATATATAAGCGTGTACACATTCTGAGTGTTGTATA [CACACA_site4502]”, for which the “gcPBM binding intensity (ln)” value was determined as 11.7 ± 1.1.

Consider “AATATGTAATAGTGTACACATATATCTGTATTTATG [CACACA_site4252]”, for which the “gcPBM binding intensity (ln)” value was determined as 11.6 ± 0.91. With “ACCTTAAATAATACATGTACAAAAAAATTTATAATA [XGTACX_site1043]” the figure was 11 ± 0.49; with “TCTATAAAGGAATATACACACATATATATATATATA [CACACA_site410]”, 9.9 ± 0.32; with “ATAAATAAATAAAAGCGTACATATATATAAAATATA [XGTACX_site8107]”, 11.6 ± 0.88. With “TAGTATTGTAAAAAAAAAAAAGAAAAAAAAAAAAAA [CACACA_negctrl_site977]” the figure was 9.68 ± 0.15; with “AAAACAAACATTACACGTACAAAACAAGTTATAGAC [XGTACX_site6320]”, 11.4 ± 0.74.

Turning to “AAAAAAAAAAAATGAGCACACATAAATAAAAACAAA [CACACA_site8447]”, the “gcPBM binding intensity (ln)” value came to 10.2 ± 0.12. On to “TAAAAATATAAATTTTGTACGTAAAAAATGGTTCTT [XGTACX_site1506]”, for which the “gcPBM binding intensity (ln)” value is 11.5 ± 0.93. “TATTTTTTAAAAAAATGTCATAAAATTTCTTTTTTC [XGTACX_negctrl_site271]”: the “gcPBM binding intensity (ln)” value was 9.9. With “ACAGATATACATAAAAAAAAAATAATTTTACATATA [CACACA_negctrl_site929]” the figure was 9.765 ± 0.049. Next, “ATTTATATATATTTATGTACGTATTAATTTTTTTTT [XGTACX_site3877]”: 11.5 ± 0.88; “GAATTATAAGAATAAACACACAAGCTTAAAAAAAAA [CACACA_site1204]”: 9.74 ± 0.18; “AATAATAGAAAAAGGTGTACTTATAAACATATACAC [XGTACX_site6921]”: 11.5 ± 0.83. Next, “ATTCTAAATTAAAATACACACATATATACATAATAT [CACACA_site2792]”: 9.985 ± 0.021.

For “CGGCACATTCTATATACACACATATAAATATATACA [CACACA_site566]”, the “gcPBM binding intensity (ln)” value came out at 9.97 ± 0.042. With “GTTTGGTGGTGTTTTGGTACGTACGGGGGTGTATGT [XGTACX_site1211]” the figure was 11.7 ± 0.85. With “TATATTTTAAAATTATGTACATATATAGATAAATGT [XGTACX_site1349]” the figure was 11.3 ± 0.52; with “TTTATTTTTCATTGGGGTACACAAGTTTATTTTATT [XGTACX_site4263]”, 11.7 ± 0.96.

In the case of “GTAATTATATACATACGTACATACACATATGTATAT [XGTACX_site4149]”, the “gcPBM binding intensity (ln)” value came to 11.3 ± 0.65.

In the case of “CCGCCATTGTACCATCCACACACATATATATATGTA [CACACA_site8866]”, the “gcPBM binding intensity (ln)” value is 10.9 ± 0.45. With “AAAAAGAAAAAAGAAAGTACAAATATACACATTTTT [XGTACX_site3343]” the figure was 10.9 ± 0.54; with “AATATATATTAATACACACACACATATATATATATA [CACACA_site3786]”, 10.3 ± 0.47; with “AATGATTGATTTTATTGTACGTACTCGGAATATGGT [XGTACX_site4976]”, 11.8 ± 1.

As for “GATATTTTTTTCGAAAGTACAAAAAAAAATATTTCC [XGTACX_site4389]”, the “gcPBM binding intensity (ln)” value was determined as 11 ± 0.72. Next, “TTTTTTTTTTTTTGGGGTACATTTTAATTAATATTA [XGTACX_site4866]”: 11.4 ± 0.86; “TATAAAAGGTAAGAGTGTACAAGTAAAAAATTTTTA [XGTACX_site771]”: 11.2 ± 0.7. Next, “AAAAAAAAAAAAAAAAGTACATATATTATATATATA [XGTACX_site2983]”: 11.3 ± 0.93.

“AACATTATTTTGTGTACACATTCGGTTATATTATAT [CACACA_site5628]”: the “gcPBM binding intensity (ln)” value was found to be 11.8 ± 1. With “TTTTTATAAGCATAAAGTACAAATATTTTTTAGTTG [XGTACX_site4140]” the figure was 11 ± 0.59.

The values are drawn from the supplement of paper PMC11417369.
